Laboratory results published in PubChem BioAssay.
For some of these results: Results with a measured potency or affinity are listed apart. Activity calls are given as the source filed them. Unless noted, how the calls were made is not given here.

Key:
[1] = target: Cell division control protein 42 homolog (Homo sapiens) (UniProt P60953); experiment: inhibition of fluorescent GTP binding to constitutively active Cdc42 – biochemical, multiplex bead flow cytometry, Bodipy-FL-GTP, dose response (AID 1333;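 active means fitted half-maximal concentration within the tested dose range, moderate curve steepness, a statistically real signal drop, and little compound fluorescence or tag-binding interference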)
Cell division control protein 42 homolog (Homo sapiens), sequence (P60953 whole entry, looked up): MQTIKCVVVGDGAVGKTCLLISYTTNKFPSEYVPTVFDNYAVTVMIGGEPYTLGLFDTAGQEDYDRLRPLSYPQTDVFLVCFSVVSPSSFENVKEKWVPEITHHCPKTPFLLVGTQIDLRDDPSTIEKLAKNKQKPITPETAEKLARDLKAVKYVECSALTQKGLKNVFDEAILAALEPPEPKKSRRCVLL

[2] = target: Cell division control protein 42 homolog (Homo sapiens) (UniProt P60953); experiment: inhibition of fluorescent GTP binding to wildtype Cdc42 – biochemical, multiplex bead flow cytometry, Bodipy-FL-GTP, dose response (AID 1334;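 active means fitted half-maximal concentration within the tested range, moderate curve steepness, significant signal drop, and little compound fluorescence or bead-linkage interference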); conditions: bead-based flow cytometry, Bodipy-FL-GTP binding to GST-Cdc42; at 100 µM (top of the series) unless noted
[3] = target: GTPase HRas (Homo sapiens) (UniProt P01112); experiment: Ras wt fluorescent GTP loading blockade – biochemical, wildtype, multiplex bead flow cytometry, dose response (AID 1335;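 active means fitted half-maximal concentration within 10 nM to 100 µM, steepness 0.5 to 2, significant signal drop, low assay interference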); conditions: bead-based flow cytometry, Bodipy-GTP binding to GST-Ras; at 100 µM (top of the series) unless noted
GTPase HRas (Homo sapiens), sequence (P01112 whole entry, looked up): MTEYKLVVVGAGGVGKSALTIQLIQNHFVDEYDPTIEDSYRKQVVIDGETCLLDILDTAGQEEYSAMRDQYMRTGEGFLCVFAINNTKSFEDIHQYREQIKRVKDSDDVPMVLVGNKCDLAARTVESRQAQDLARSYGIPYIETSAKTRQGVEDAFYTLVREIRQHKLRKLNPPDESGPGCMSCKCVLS

[4] = tested on: Ras-related protein Rab-7a (dog), GTP binding; experiment: blockers of fluorescent GTP binding to Rab7 – biochemical, wildtype, multiplex bead flow cytometry, dose response (AID 1336)
[5] = target: Ras-related C3 botulinum toxin substrate 1 (Homo sapiens) (UniProt P63000); experiment: inhibition of wildtype Rac1 nucleotide loading – biochemical, multiplex bead flow cytometry, dose response (AID 1340;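 active means dose curve with midpoint inside tested range, moderate steepness, plateau gap beyond fit error, low compound glow and bead-link interference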); conditions: GST-Rac1 beads, Bodipy-FL-GTP binding; at 100 µM (top of the series) unless noted
[6] = target: GTPase HRas (Homo sapiens) (UniProt P01112); experiment: blockade of GTP loading onto mutant Ras – biochemical, activated mutant, multiplex bead flow cytometry, dose response (AID 1341;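 active means dose-response curve with midpoint inside the tested range, moderate steepness, significant amplitude and little compound fluorescence or bead-attachment interference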;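 further: GST-tagged constitutively activated Ras mutant immobilized on beads and multiplexed with other GTPases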)
[7] = hit retest on RPL19A-GFP reporter strain – cell-based, S. cerevisiae, flow cytometry, cherry picks, mother/daughter gates, confirmation (AID 2270;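 active means GFP response below 50% of the DMSO control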); conditions: 3 h, at 10 µM, stronger effect = lower value, 100 = same GFP as DMSO wells
[8] = yeast TOR pathway reporter LAP4-GFP change – cell-based, cherry picks, flow cytometry, mother/daughter gates, confirmation (AID 2271;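 active means GFP response above 150% of the DMSO control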;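 further: ratio of sample to DMSO plate mean so 100% equals DMSO level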); conditions: S. cerevisiae LAP4-GFP strain, 3 h, at 10 µM, stronger effect = higher value, 100 means same as DMSO control
[9] = TOR pathway reporter MEP2-GFP, retest of hits – S. cerevisiae, flow cytometry GFP, cherry picks, confirmation (AID 2272;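 active means GFP response above 150% of the DMSO control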;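 further: ratio of well signal to plate DMSO mean so 100% equals DMSO level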); conditions: S. cerevisiae MEP2-GFP strain, 3 h, at 10 µM, stronger effect = higher value
[10] = yeast AGP1-GFP fluorescence change, single-dose – cell-based, flow cytometry, S. cerevisiae, cherry picks, confirmation (AID 2273;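 active means GFP response above 150% of the DMSO level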;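 further: median GFP channel fluorescence over the whole cell population gate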); conditions: S. cerevisiae AGP1-GFP strain, 3 h, at 10 µM
[11] = TOR pathway CIT2 reporter hit retest – S. cerevisiae, GFP fusion, cherry picks, mother/daughter gates, confirmation (AID 2274;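 active means GFP response above 150% of the DMSO level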); conditions: S. cerevisiae CIT2-GFP strain, flow cytometry, 3 h, at 10 µM, stronger effect = higher value
[12] = reduced mouse 2C T cell binding to pMHC/ICAM-1 vesicles – MLPCN validation set, flow cytometry, LFA-1/ICAM-1 modulator project, pilot screen (AID 2523;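 active means response below a set limit, under 55% cells CD8-positive and vesicle-bound, and CD8 cells' 90th-percentile brightness under 279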;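 on vesicle binding response: mean PE anti-B7-1 fluorescence of CD8+ cells relative to row control; 100% = QL9-loaded vesicles with DMSO vehicle in the same plate row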); conditions: 2C mouse CD8+ T cells, at 7 µM, stronger effect = lower value; double positive events: measured here: CD8+/vesicle+ event percentage
[13] = calorie-restriction mimetic ROS inhibitors, yeast – validation compound set, pilot screen (AID 2706;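 active means superoxide response below 65% of plate, a cut near 3 SD across the whole screen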;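 further: yeast exposed to compound for one week at 30 degrees C before staining; 100% = mean of all compound wells on the same plate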); conditions: S. cerevisiae aging, superoxide DHE fluorescence; at 10 µM; stronger effect = lower value
[14] = target: Beta-adrenergic receptor kinase 1 (Homo sapiens) (UniProt P25098); experiment: GRK2 binders displacing RNA aptamer, biochemical, validation, human GRK2, bead flow cytometry (AID 488806;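 active means aptamer binding inhibition above 30%, about 3 SD of noise from non-fluorescent compounds; inactive means inhibition at or below 30%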); conditions: bead-bound GRK2, FAM-aptamer displacement, at 10 µM, stronger effect = higher value
Beta-adrenergic receptor kinase 1 (Homo sapiens), sequence (P25098 whole entry, looked up): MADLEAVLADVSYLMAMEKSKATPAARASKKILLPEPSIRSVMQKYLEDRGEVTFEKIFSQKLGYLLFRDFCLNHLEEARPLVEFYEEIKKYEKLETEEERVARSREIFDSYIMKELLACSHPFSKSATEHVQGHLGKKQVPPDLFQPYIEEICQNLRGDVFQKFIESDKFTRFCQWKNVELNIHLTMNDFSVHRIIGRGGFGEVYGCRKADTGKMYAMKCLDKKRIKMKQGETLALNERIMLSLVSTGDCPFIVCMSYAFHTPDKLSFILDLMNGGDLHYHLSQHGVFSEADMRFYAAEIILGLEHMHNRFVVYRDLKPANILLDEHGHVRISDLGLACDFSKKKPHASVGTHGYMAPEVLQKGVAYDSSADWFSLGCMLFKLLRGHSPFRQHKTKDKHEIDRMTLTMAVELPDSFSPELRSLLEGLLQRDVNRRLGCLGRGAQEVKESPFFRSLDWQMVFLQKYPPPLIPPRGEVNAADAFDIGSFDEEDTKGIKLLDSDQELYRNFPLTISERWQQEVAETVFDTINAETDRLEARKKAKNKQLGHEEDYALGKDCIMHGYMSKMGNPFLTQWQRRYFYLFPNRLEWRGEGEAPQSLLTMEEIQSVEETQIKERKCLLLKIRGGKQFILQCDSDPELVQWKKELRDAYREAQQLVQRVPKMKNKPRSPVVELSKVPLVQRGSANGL

[15] = target: Beta-2 adrenergic receptor (Homo sapiens) (UniProt P07550); experiment: agonist-induced loss of surface beta2AR – cell-based, FAP fluorogen, flow cytometry, validation set, pilot screen (AID 504459;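 active means percent response above 42, roughly 3 SD of non-fluorescent test compounds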;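 further: agonist-driven loss of surface beta2AR via internalization measured by FAP dye flow cytometry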); conditions: Am2.2-beta2AR cells, at 10 µM, stronger effect = higher value
Beta-2 adrenergic receptor (Homo sapiens), sequence (P07550 whole entry, looked up): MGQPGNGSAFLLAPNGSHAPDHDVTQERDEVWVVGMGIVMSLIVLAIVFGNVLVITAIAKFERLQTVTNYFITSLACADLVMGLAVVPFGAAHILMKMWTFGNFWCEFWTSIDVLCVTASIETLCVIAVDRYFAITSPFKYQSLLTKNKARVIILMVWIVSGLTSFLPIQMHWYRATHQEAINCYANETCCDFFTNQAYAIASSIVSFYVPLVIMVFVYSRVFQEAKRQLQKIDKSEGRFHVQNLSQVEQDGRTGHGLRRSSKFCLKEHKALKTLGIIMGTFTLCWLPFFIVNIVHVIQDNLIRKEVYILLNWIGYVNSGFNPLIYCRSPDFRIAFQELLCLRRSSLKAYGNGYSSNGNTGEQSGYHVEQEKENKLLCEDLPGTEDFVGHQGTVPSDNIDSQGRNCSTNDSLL

[16] = target: AP-2 complex subunit beta (Homo sapiens) (UniProt P63010); experiment: beta-arrestin/AP2 interaction blockers – biochemical, validation set, GST-AP2 beads, flow cytometry, pilot screen (AID 504541;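 active means inhibition above 54%, about 3 SD of non-fluorescent compounds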;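 further: AP2 carries R879A mutation and is captured from E. coli lysate; bead-bound FITC arrestin peptide fluorescence measuring arrestin peptide binding to AP2; 0% = DMSO wells and 100% = excess unlabeled arrestin peptide control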); conditions: FITC arrestin peptide, at 10 µM, stronger effect = higher value, AP2 beta2 appendage fragment, R879A mutant
AP-2 complex subunit beta (Homo sapiens), sequence (P63010 whole entry, looked up, the tested form may be a part, one chain of several): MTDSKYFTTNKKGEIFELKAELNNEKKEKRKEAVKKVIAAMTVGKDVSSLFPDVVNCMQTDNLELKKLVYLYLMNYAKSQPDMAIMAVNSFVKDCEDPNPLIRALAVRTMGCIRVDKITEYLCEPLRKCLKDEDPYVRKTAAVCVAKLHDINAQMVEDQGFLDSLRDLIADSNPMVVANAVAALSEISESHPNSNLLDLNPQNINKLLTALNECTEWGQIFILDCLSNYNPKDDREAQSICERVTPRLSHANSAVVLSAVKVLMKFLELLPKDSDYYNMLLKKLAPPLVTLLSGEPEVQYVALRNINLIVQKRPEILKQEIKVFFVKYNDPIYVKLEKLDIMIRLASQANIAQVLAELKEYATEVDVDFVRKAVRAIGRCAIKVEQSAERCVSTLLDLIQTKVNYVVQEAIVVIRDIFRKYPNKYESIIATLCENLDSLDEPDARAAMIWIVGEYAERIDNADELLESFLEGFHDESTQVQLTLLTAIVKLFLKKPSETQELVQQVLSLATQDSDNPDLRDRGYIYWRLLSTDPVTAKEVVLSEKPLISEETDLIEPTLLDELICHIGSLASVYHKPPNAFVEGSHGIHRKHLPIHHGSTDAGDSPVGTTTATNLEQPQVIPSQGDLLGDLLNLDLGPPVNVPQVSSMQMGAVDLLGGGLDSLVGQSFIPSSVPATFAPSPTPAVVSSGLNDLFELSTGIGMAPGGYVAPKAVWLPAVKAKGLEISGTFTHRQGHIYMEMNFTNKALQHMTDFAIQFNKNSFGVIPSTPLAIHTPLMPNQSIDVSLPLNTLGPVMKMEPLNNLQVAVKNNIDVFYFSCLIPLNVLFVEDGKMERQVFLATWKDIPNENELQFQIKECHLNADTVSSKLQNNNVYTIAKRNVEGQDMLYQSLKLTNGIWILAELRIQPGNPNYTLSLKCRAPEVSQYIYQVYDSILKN

[17] = cytosolic pH regulators acting via V-ATPase – S. cerevisiae, pHLuorin, HTS validation (AID 504600; in the data active means response above about 15%;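 further: plate controls were DMSO for no effect and reference compound for full effect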); conditions: V-ATPase proton transport, at 10 µM, stronger effect = higher value
[18] = tested on: anti-desmoglein-3 scFv antibody binding to human DSG3; experiment: blockers of pathogenic pemphigus antibody–desmoglein-3 binding – biochemical, validation compound set, bead-based, flow cytometry, pilot screen (AID 588368;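 active means binding below the plate cutoff, the plate median minus 3 SD, with a reading above zero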;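 further: signal is the median channel fluorescence of bead-bound GFP antibody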); conditions: Protein G beads, DSG3-Fc, scFv-GFP binding, at 10 µM, stronger effect = lower value
[19] = Nile Red efflux blockade in pump-expressing yeast – validation compound set, multiplex, phenotypic, pilot screen (AID 588506;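 active means efflux inhibition above 0.42, the validation set average plus 4 SD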;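 further: Nile Red retained in cells so higher fluorescence means more efflux inhibition; 0 = negative control wells and 1 = enniatin B 25 µM full block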); conditions: S. cerevisiae pump-expressing triplex, Nile Red efflux flow cytometry; at 10 µM; stronger effect = higher value; the pumps come from Candida albicans
[20] = target: ATP-binding cassette sub-family B member 6 (Homo sapiens) (UniProt Q9NP58); experiment: blockers of ABCB6-driven porphyrin uptake – K562-ABCB6 cells, flow cytometry, validation set, pilot screen (AID 588550;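 active means inhibition above the screen-wide mean plus 3 SD, about 51%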;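 further: 0% = DMSO wells and 100% = benzethonium chloride 70 µM positive control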); conditions: K562-ABCB6 porphyrin accumulation, 1 h, at 10 µM, stronger effect = higher value
ATP-binding cassette sub-family B member 6 (Homo sapiens), sequence (Q9NP58 whole entry, looked up): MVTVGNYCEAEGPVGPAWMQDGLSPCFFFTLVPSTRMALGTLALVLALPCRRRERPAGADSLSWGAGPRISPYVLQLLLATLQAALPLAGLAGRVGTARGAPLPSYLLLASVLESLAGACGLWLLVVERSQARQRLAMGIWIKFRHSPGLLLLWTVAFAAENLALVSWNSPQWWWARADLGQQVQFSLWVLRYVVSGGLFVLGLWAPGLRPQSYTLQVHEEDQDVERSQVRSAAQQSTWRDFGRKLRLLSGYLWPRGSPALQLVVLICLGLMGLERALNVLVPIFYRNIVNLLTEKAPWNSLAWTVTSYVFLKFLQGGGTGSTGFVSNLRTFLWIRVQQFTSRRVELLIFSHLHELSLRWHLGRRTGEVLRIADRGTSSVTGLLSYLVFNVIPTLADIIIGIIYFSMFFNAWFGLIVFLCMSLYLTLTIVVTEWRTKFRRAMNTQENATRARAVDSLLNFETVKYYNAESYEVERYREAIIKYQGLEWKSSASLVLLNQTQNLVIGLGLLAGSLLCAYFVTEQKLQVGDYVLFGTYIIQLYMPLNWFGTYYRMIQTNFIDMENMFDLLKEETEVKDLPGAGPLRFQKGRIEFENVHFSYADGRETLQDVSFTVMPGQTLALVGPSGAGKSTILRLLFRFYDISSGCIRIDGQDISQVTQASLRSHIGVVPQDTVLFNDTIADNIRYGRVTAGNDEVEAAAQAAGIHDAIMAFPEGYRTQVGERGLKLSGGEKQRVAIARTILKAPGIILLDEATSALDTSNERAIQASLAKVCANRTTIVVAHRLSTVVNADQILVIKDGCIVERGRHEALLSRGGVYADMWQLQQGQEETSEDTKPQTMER

[21] = AML differentiation inducers, ER-HoxA9 marrow cells – cell-based, GFP/MAC1 double positive, flow cytometry, validation set, primary screen (AID 588685;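 active means differentiation response of at least 50%, scaled between solvent and reference control, from cells with both markers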;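 further: compound exposure lasts four days before antibody staining and flow analysis; 0% = DMSO wells and 100% = 5 µM fulvestrant positive control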); conditions: stronger effect = higher value, normalized: vehicle 0, fulvestrant 100
[22] = measured here: daughter cell gate
[23] = measured here: mother cell gate
[24] = measured here: daughter cell gate response
[25] = measured here: mother cell gate response

Q: Which results are given for `COc1ccccc1OCCn1cc(C(=O)O)c2cc(Cl)ccc21`?
A: outcome [1]: inactive; fluorescence, percent of control (lower = inhibition) [2]: 55.3%; GTP binding, percent of control [3]: 204%; outcome [4]: inactive; GTP binding signal, raw median fluorescence (lower = inhibition) (MCF (arbitrary fluorescence units)) [5]: 57.7; outcome [6]: inactive

Q: Which outcome [1] does the source give for `CC(C)(C)C(=O)/C=c1\s/c(=C\c2ccc(-c3ccc([N+](=O)[O-])cc3)o2)c(=O)n1CC(=O)NC(N)=O` here?
A: inactive

Q: What about the fluorescence, percent of control (lower = inhibition) [2] of the same compound?
A: 99.6%

Q: And the GTP binding, percent of control [3]?
A: 141%

Q: And the outcome [4]?
A: inactive

Q: And the GTP binding signal, raw median fluorescence (lower = inhibition) (MCF (arbitrary fluorescence units)) [5]?
A: 256

Q: What about the outcome [6] of the same compound?
A: inactive

Q: What about the GFP response vs DMSO [7] of the same compound?
A: 101% (inactive)

Q: What about the GFP response vs DMSO [7, 22] of the same compound?
A: 101%

Q: What about the GFP response vs DMSO [7, 23] of the same compound?
A: 101%

Q: What about the GFP response relative to DMSO [8] of the same compound?
A: 102% (inactive)

Q: What about the GFP response relative to DMSO [8, 24] of the same compound?
A: 99.7%

Q: What about the GFP response relative to DMSO [8, 25] of the same compound?
A: 103%

Q: And the GFP response vs DMSO [9]?
A: 112% (inactive)

Q: What about the GFP response, % of DMSO [10] of the same compound?
A: 101% (inactive)

Q: What about the GFP response, % of DMSO [11] of the same compound?
A: 99.7% (inactive)

Q: And the GFP response, % of DMSO [11, 22]?
A: 100%

Q: And the GFP response, % of DMSO [11, 23]?
A: 98.7%

Q: What does the source list for `COc1cc(/C=N\NC(=O)c2sc(N)nc2C)cc(OC)c1OC`?
A: outcome [1]: inactive; fluorescence, percent of control (lower = inhibition) [2]: 39.4%; GTP binding, percent of control [3]: 51.7%; outcome [4]: inactive; outcome [6]: inactive

Q: With `COc1cccc2sc(Nc3nc(-c4ccccn4)cs3)nc12` as the compound, how does the outcome [1] read?
A: inactive

Q: And the fluorescence, percent of control (lower = inhibition) [2]?
A: 34.8%

Q: And the GTP binding, percent of control [3]?
A: 80.4%

Q: And the outcome [4]?
A: inactive

Q: What about the GTP binding signal, raw median fluorescence (lower = inhibition) (MCF (arbitrary fluorescence units)) [5] of the same compound?
A: 194

Q: What about the outcome [6] of the same compound?
A: inactive

Q: And the GFP response vs DMSO [7]?
A: 107% (inactive)

Q: And the GFP response vs DMSO [7, 22]?
A: 99.5%

Q: What about the GFP response vs DMSO [7, 23] of the same compound?
A: 96.6%

Q: And the GFP response relative to DMSO [8]?
A: 254% (active)

Q: What about the GFP response relative to DMSO [8, 24] of the same compound?
A: 201%

Q: And the GFP response relative to DMSO [8, 25]?
A: 240%

Q: What about the GFP response vs DMSO [9] of the same compound?
A: 124% (inactive)

Q: What about the GFP response, % of DMSO [10] of the same compound?
A: 104% (inactive)

Q: What about the GFP response, % of DMSO [11] of the same compound?
A: 96.5% (inactive)

Q: What about the GFP response, % of DMSO [11, 22] of the same compound?
A: 99.7%

Q: And the GFP response, % of DMSO [11, 23]?
A: 88%

Q: For `CCN1/C(=C/C=C/C=C/c2sc3ccccc3[n+]2CC)Sc2ccccc21`, which outcome [1] is on record?
A: inactive

Q: What about the fluorescence, percent of control (lower = inhibition) [2] of the same compound?
A: 1.8%

Q: What about the GTP binding, percent of control [3] of the same compound?
A: 2%

Q: What about the GTP binding, % of control [4] of the same compound?
A: 4.4% [at 3.7 µM] (inactive)

Q: And the GTP binding signal, raw median fluorescence (lower = inhibition) (MCF (arbitrary fluorescence units)) [5]?
A: 1.8

Q: And the outcome [6]?
A: inactive

Q: And the double positive events [12]?
A: 81.6%

Q: And the vesicle binding response [12]?
A: 109% (inactive)

Q: And the superoxide response (% of plate) [13]?
A: 89.6% (inactive)

Q: And the aptamer binding inhibition [14]?
A: 39% (active)

Q: What about the response [15] of the same compound?
A: -16.6% (inactive)

Q: What about the inhibition [16] of the same compound?
A: 75.8% (active)

Q: What about the response [17] of the same compound?
A: -3.07% (inactive)

Q: What about the binding (% of control) [18] of the same compound?
A: 121% (inactive)

Q: And the efflux inhibition (fraction of control) [19]?
A: 0.73 (active)

Q: What about the inhibition [20] of the same compound?
A: 10% (inactive)

Q: And the differentiation response [21]?
A: 7.37% (inactive)

Q: Which outcome [1] does the source give for `CCOC(=O)N1CCN(C(=O)CCc2ccc(S(=O)(=O)NCCc3ccccc3)cc2)CC1` here?
A: inactive

Q: What about the fluorescence, percent of control (lower = inhibition) [2] of the same compound?
A: 48.3%

Q: And the GTP binding, percent of control [3]?
A: 57.7%

Q: What about the outcome [4] of the same compound?
A: inactive

Q: What about the GTP binding signal, raw median fluorescence (lower = inhibition) (MCF (arbitrary fluorescence units)) [5] of the same compound?
A: 0

Q: What about the outcome [6] of the same compound?
A: inactive

Q: And the GFP response vs DMSO [7]?
A: 99.3% (inactive)

Q: And the GFP response vs DMSO [7, 22]?
A: 100%

Q: And the GFP response vs DMSO [7, 23]?
A: 97.8%

Q: What about the GFP response relative to DMSO [8] of the same compound?
A: 95.3% (inactive)

Q: What about the GFP response relative to DMSO [8, 24] of the same compound?
A: 99%

Q: And the GFP response relative to DMSO [8, 25]?
A: 94.4%

Q: What about the GFP response vs DMSO [9] of the same compound?
A: 101% (inactive)

Q: And the GFP response, % of DMSO [10]?
A: 108% (inactive)

Q: And the GFP response, % of DMSO [11]?
A: 100% (inactive)

Q: What about the GFP response, % of DMSO [11, 22] of the same compound?
A: 101%

Q: And the GFP response, % of DMSO [11, 23]?
A: 100%
